Screen size: about 310,000 compounds; about 14,000 (4.5%) showed an effect of 50% or more. The effect is printed as a negative number. For the sample, strong results were picked, then their nearest neighbours and some compounds at random.
biological target: human ether-à-go-go-related gene (hERG) potassium channel (human, UniProt Q12809); test: primary screen, population patch clamp on CHO cells stably expressing hERG; higher = less effect of the substance
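Note: peak tail current of the secondary pulse compared with the same well before compound.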

human ether-à-go-go-related gene (hERG) potassium channel, sequence (Q12809 whole entry, looked up): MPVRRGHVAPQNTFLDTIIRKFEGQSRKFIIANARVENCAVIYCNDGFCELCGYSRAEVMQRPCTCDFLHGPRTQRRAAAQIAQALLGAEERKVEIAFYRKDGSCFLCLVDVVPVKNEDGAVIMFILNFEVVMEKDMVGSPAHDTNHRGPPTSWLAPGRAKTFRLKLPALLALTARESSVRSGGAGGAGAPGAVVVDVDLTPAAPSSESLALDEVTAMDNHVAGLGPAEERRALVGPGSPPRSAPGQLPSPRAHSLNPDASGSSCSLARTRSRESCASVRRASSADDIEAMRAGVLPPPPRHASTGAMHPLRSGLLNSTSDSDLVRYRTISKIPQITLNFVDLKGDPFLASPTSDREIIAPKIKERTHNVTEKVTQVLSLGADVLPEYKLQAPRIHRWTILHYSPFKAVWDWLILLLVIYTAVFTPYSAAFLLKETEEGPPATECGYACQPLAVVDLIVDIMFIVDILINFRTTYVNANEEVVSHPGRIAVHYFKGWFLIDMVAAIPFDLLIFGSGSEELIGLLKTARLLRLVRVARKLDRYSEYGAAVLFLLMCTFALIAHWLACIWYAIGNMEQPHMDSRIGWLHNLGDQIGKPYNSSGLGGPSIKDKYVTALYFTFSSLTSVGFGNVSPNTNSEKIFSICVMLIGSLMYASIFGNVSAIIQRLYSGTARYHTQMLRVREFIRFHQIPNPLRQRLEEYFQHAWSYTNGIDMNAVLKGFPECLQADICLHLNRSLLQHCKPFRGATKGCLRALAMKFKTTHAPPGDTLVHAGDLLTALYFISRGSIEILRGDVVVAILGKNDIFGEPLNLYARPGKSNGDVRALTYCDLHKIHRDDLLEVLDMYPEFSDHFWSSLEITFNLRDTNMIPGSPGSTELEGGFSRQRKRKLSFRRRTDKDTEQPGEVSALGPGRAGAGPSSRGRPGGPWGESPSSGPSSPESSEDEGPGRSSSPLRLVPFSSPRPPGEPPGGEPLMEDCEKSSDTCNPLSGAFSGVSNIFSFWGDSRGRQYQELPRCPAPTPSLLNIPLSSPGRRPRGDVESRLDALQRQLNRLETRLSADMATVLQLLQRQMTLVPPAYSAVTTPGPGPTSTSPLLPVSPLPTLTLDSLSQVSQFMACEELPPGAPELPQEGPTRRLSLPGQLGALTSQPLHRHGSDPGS

Row | SMILES | hERG current change (%, negative = inhibition) at 10uM
1 | CCOc1ccc(NS(=O)(=O)c2ccc(C(=O)N3CCCCC3)cc2)cc1 | -9.46%
2 | COc1ccccc1-n1c(SCC(=O)NC2CCS(=O)(=O)C2)nc2cc([N+](=O)[O-])ccc21 (stereo not drawn) | -16.2%
3 | O=C(CSc1nnc(-c2ccc(Br)cc2)n1CCc1ccccc1)NC1CCS(=O)(=O)C1 (stereo not drawn) | -86.8%
4 | Cc1ccc(C(=O)NC2CCN(Cc3ccccc3)CC2)cc1S(=O)(=O)N1CCOCC1 | -30.2%
5 | O=C(CSc1ncccn1)NNC(=O)c1ccccc1 | -4.48%
6 | COc1ccc(CNC(=O)CN(C)S(=O)(=O)c2ccc(Cl)cc2)cc1 | -20.4%
7 | COc1ccc(-c2cc(C)no2)cc1S(=O)(=O)N1CCN(c2ccccc2F)CC1 | 3.36%
8 | CCCn1nc2cc(C(=O)NC3CCCc4ccccc43)ccc2c1OCC (stereo not drawn) | -8.93%
9 | Cc1cc(C)c(OCC(=O)N/N=C/c2ccco2)c(C)c1 | -3.8%
10 | O=C(CNC1CCCCC1)NN=C(c1ccccc1)c1ccccc1 | -59.8%
11 | CC(=O)c1cccc(CN2CCCC(C(=O)Nc3cccc(-n4cccn4)c3)C2)c1 (stereo not drawn) | -23.9%
12 | O=S(=O)(c1ccc(C(F)(F)F)cc1)N1CCCN(c2ccc(C(F)(F)F)cn2)CC1 | 5.3%
13 | CCC(=O)N1CCN(c2ccccc2NC(=O)c2cccs2)CC1 | -50.4%
14 | Cc1ccc(S(=O)(=O)NCc2ccc(C(=O)NCCCN3CCC(Cc4ccccc4)CC3)cc2)cc1 | -80.6%
15 | CNC(=O)CCCN1C(=O)c2ccccc2Sc2ncccc21 | 23.9%
16 | O=C(NCCCN1CCOCC1)c1ccc(Sc2ccccc2Cl)c([N+](=O)[O-])c1 | -22.7%
17 | Cc1ccccc1/C=N\NC(=O)c1ccccc1-n1cccc1 | 18.5%
18 | CCCCCc1c(C)nc(NCc2ccccc2)[nH]c1=O | -4.44%
19 | Cc1ccc(S(=O)(=O)NCCNC(=O)c2ccc(C)nc2)cc1 | -72%
20 | Cc1ccc(S(=O)(=O)NC2CCCC2)cc1C(N)=O | 20.1%
21 | COc1ccccc1N1CCN(Cc2ccc(C(=O)O)cc2)CC1 | 14.4%
22 | CNC(=S)N/N=C/C1=CCC2CC1C2(C)C (stereo not drawn) | -3.84%
23 | Nc1ccc(-n2nncc2-c2ccc(Cl)cc2)cc1 | -35.9%
24 | CC(NC(=O)c1ccco1)c1nc(-c2ccccc2Cl)no1 (stereo not drawn) | 3.9%
25 | CCNC(=O)NC1(C(=O)N2CCC(Cc3ccccc3)CC2)CCCCC1 | 21.7%
26 | CCCc1nnc(SCC(=O)N(CC)CC)n1CC1CCCO1 (stereo not drawn) | 21.9%
27 | COc1ccc(CCNC(=O)c2sc3cc(C)ccc3c2Cl)cc1 | 3.77%

Row | SMILES | hERG current change (%, negative = inhibition) at 10uM
28 | CC1=C(C(=O)OCC2CCCO2)C(c2ccccc2)C2=C(CCCC2=O)N1 (stereo not drawn) | 11.2%
29 | O=C(NC(CC(=O)N1CCN(c2ccccc2O)CC1)c1ccccc1)c1ccccc1Cl (stereo not drawn) | -70.6%
30 | CCCc1cc(=O)n2nc(N3CCC(C(=O)NCc4ccco4)CC3)sc2n1 | -44.4%
31 | O=c1oc2cc(Br)ccc2n1Cc1ccccc1 | 18.6%
32 | O=C(NCc1ccccc1Cl)C1CCCN(c2ncnc3c2nc2n3CCCCC2)C1 (stereo not drawn) | -60.8%
33 | OCCCn1c(CCNc2nc(-c3ccc(Cl)cc3)cs2)nc2cc(C(F)(F)F)ccc21 | -0.705%
34 | CCN(CC(=O)Nc1ccc(NC(C)=O)cc1)C(=O)c1cccc2ccccc12 | 1.23%
35 | Cc1cc(Cl)ccc1NC(=O)CN1C(=O)NC2(CCCc3ccccc32)C1=O (stereo not drawn) | -1.38%
36 | Cn1cccc1Cc1nnc(SCC(=O)Nc2cccc(F)c2)n1CCc1ccccc1 | -20.3%
37 | CCOCc1[nH]c(=S)[nH]c(=O)c1Cc1ccc(OCC)cc1 | 9.49%
38 | COc1ccc(OC)c(Nc2nc(NCc3ccco3)c3ccccc3n2)c1.Cl | -12.2%
39 | COCCn1c(SCC#N)nnc1-c1ccc2c(c1)OCO2 | -24.2%
40 | COc1cc(NC(=O)c2ccc(NS(=O)(=O)c3c(C)noc3C)cc2)cc(OC)c1 | 1.03%
41 | CCOc1cc2nc(-c3ccc(OC)c(OC)c3)nc(N3CCOCC3)c2cc1OC | -15.5%
42 | CC(C)CN1CCN(Cc2cccc3c2OCO3)CC1CCO (stereo not drawn) | -1.45%
43 | O=C(C1CC1)N1CCN(c2ccc(F)cc2)CC1 | 13%
44 | CCn1cc(C(=O)NCC(OC)OC)c(=O)c2cc(S(=O)(=O)N3CCCC3)ccc21 | 10.3%
45 | O=C(Nc1ccc(O)cc1)c1cc(S(=O)(=O)N2CCCC2)ccc1Cl | -14.9%
46 | CN(Cc1ccccc1)S(=O)(=O)c1ccc(OCC(=O)N2CCC(C(N)=O)CC2)cc1 | -2.99%
47 | O=[N+]([O-])c1ccc(OCC(O)CN(CCO)CCO)cc1 (stereo not drawn) | -54.8%
48 | COc1ccccc1CNC(=O)C(=O)c1cn(CC(=O)N2CCCC2)c2ccccc12 | 15.1%
49 | CC1(C)CC(NC(=S)NC(=O)c2cc(Br)ccc2Cl)CC(C)(C)N1 | -53.3%
50 | O=C(Nc1ccccc1)N(Cc1cccnc1)Cc1ccco1 | -32.9%
51 | CN(CCOc1ccccc1)C(=O)c1ccc(Cl)c(S(=O)(=O)N2CCCCC2)c1 | -67.4%
52 | Cc1ccccc1N1CCN(C(=O)C2CCC(=O)N(C3CCCC3)C2)CC1 (stereo not drawn) | -22.5%
53 | COC(=O)c1ccccc1NC(=O)NC1CCN(Cc2ccccc2)CC1 | -31.1%
54 | CCC(=O)Nc1ccc2c(c1)nc(CCN1CCN(c3ccccn3)CC1)n2C | -18.3%

Source: article PMC4336329 (PLoS ONE, 2015)
